In experiment [1] the target is Fibroblast growth factor receptor 4 (Homo sapiens) (UniProt P22455). To be noted: at 1 µM.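 Also: reported figure is the averaged percent inhibition of FGFR4, from the GSK PKIS kinase screening panel.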
Experiment [2] concerns the target Tyrosine-protein kinase Fgr (Homo sapiens) (UniProt P09769). To be noted: at 0.1 µM.
Experiment [3] shares this target. The conditions noted are these: at 1 µM.
Experiment [4] addresses Vascular endothelial growth factor receptor 1 (Homo sapiens) (UniProt P17948). To be noted: at 0.1 µM.
Experiment [5] has the same target. The conditions noted are these: at 1 µM.
Experiment [6] has as its target Receptor-type tyrosine-protein kinase FLT3 (Homo sapiens) (UniProt P36888). The conditions noted are these: at 0.1 µM.
Experiment [7] shares this target. To be noted: at 1 µM.
For experiment [8], the system named is T1, Receptor-type tyrosine-protein kinase FLT3 (Homo sapiens), P36888 [D835Y].
T1 sequence (whole entry): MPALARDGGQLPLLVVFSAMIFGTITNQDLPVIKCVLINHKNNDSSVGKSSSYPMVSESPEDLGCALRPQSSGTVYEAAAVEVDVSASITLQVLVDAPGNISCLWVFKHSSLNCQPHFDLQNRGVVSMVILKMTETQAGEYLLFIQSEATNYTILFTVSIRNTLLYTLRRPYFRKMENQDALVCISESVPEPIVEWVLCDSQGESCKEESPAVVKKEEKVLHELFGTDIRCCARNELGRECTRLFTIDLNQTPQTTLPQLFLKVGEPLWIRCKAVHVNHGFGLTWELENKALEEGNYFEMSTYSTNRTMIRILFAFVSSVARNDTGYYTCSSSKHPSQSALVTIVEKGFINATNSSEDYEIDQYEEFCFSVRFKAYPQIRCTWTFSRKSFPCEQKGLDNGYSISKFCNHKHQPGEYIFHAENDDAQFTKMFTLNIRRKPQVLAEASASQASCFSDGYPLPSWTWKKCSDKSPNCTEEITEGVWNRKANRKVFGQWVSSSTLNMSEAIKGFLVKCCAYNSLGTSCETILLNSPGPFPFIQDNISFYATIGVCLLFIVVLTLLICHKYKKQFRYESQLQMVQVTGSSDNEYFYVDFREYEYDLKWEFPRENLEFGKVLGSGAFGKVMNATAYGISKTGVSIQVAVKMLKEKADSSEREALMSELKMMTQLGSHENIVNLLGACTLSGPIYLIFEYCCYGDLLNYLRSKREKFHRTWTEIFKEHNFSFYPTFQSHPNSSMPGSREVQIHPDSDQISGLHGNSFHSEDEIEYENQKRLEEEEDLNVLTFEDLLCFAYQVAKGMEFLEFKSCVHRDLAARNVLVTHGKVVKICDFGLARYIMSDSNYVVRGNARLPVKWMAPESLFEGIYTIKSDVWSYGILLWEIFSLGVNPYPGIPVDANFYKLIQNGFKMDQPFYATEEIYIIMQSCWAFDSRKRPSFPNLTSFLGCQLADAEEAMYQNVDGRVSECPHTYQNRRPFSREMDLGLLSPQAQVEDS
The conditions noted are these: at 0.1 µM.

Experiment [9] deals with Non-receptor tyrosine-protein kinase TYK2 (Homo sapiens) (UniProt P29597). To be noted: at 1 µM.
Sequence of Non-receptor tyrosine-protein kinase TYK2 (Homo sapiens) (P29597 whole entry): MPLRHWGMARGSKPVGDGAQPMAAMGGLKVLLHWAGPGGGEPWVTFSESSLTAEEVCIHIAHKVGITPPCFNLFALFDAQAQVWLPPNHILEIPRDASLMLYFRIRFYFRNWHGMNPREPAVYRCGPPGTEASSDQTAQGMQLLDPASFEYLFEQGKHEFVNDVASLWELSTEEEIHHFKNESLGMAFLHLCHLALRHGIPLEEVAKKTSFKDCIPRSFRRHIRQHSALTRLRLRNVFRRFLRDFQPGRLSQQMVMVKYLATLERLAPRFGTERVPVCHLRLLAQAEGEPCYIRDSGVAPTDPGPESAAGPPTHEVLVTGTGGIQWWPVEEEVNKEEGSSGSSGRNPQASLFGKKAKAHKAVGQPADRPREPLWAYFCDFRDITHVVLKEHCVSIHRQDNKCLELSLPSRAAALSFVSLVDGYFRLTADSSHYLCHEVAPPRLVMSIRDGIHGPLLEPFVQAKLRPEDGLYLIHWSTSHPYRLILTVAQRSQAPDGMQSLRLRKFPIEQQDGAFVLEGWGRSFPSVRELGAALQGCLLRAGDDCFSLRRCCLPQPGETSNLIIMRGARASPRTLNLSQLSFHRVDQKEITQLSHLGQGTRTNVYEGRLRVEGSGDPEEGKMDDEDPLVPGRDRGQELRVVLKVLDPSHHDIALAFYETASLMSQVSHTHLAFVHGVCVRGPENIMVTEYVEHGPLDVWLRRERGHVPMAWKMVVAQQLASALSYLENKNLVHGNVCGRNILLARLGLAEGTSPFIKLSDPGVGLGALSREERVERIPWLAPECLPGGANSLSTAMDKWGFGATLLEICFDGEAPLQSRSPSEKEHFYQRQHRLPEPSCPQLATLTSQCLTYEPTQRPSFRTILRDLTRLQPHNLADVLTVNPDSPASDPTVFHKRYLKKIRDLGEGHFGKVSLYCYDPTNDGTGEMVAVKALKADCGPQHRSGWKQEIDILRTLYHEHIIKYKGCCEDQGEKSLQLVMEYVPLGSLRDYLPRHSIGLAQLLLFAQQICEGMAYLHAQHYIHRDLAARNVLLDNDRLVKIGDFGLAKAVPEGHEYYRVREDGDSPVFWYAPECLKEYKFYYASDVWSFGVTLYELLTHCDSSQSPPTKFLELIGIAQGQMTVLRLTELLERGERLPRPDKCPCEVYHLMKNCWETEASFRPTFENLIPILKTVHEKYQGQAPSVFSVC
Experiment [10] has as its target T2, Tyrosine-protein kinase receptor TYRO3 (Homo sapiens) (UniProt Q06418).
T2 sequence (whole entry): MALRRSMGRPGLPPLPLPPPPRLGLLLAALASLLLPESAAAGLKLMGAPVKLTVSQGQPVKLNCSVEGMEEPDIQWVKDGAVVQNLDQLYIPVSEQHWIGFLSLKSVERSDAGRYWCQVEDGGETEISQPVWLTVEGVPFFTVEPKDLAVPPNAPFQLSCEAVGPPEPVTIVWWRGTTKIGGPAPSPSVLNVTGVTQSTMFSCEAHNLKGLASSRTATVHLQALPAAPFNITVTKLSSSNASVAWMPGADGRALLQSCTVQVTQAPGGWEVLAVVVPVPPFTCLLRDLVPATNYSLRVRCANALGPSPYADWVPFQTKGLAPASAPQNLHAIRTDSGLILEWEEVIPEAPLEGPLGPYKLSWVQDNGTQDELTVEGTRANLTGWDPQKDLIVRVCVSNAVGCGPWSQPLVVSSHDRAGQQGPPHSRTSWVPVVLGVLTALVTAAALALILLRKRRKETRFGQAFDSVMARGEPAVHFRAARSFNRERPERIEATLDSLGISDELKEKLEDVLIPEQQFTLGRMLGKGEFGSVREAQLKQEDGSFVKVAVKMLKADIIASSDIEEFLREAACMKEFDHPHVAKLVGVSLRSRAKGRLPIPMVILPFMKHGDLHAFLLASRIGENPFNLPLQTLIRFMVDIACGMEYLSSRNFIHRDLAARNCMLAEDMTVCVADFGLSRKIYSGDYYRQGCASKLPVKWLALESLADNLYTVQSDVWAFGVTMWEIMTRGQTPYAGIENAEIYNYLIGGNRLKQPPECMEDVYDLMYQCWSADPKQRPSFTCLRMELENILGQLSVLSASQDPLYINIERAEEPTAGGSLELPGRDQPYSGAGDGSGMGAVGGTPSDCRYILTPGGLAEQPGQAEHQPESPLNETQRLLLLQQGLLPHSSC
The conditions noted are these: at 0.1 µM.

Experiment [11] addresses T2, Tyrosine-protein kinase receptor TYRO3 (Homo sapiens). The conditions noted are these: at 1 µM.
Experiment [12] has as its target Tyrosine-protein kinase Yes (Homo sapiens) (UniProt P07947). The conditions noted are these: at 0.1 µM.
The target is the same in experiment [13]. To be noted: at 1 µM.
In experiment [14] the target is T3, Tyrosine-protein kinase ZAP-70 (Homo sapiens) (UniProt P43403).
T3 sequence (whole entry): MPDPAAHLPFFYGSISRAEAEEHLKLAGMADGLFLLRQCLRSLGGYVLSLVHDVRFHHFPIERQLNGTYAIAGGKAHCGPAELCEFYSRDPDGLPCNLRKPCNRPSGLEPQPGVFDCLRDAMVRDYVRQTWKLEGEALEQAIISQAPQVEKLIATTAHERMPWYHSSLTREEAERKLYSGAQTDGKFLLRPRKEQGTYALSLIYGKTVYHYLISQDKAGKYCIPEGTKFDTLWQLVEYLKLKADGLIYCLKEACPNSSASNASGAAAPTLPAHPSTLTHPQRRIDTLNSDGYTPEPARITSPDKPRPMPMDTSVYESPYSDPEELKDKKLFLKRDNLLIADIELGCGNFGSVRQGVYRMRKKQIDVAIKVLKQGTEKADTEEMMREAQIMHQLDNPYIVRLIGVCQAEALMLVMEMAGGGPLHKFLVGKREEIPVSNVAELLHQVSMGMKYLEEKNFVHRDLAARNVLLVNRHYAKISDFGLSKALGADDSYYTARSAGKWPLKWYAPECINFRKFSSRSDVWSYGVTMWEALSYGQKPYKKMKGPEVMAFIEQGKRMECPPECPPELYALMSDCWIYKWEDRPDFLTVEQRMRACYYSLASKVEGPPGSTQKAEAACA
The conditions noted are these: at 0.1 µM.

For experiment [15], the target named is T3, Tyrosine-protein kinase ZAP-70 (Homo sapiens). The conditions noted are these: at 1 µM.
For experiment [16], the target named is Serine/threonine-protein kinase B-raf (Homo sapiens) (UniProt P15056). The conditions noted are these: at 0.1 µM.
Sequence of Serine/threonine-protein kinase B-raf (Homo sapiens) (P15056 whole entry): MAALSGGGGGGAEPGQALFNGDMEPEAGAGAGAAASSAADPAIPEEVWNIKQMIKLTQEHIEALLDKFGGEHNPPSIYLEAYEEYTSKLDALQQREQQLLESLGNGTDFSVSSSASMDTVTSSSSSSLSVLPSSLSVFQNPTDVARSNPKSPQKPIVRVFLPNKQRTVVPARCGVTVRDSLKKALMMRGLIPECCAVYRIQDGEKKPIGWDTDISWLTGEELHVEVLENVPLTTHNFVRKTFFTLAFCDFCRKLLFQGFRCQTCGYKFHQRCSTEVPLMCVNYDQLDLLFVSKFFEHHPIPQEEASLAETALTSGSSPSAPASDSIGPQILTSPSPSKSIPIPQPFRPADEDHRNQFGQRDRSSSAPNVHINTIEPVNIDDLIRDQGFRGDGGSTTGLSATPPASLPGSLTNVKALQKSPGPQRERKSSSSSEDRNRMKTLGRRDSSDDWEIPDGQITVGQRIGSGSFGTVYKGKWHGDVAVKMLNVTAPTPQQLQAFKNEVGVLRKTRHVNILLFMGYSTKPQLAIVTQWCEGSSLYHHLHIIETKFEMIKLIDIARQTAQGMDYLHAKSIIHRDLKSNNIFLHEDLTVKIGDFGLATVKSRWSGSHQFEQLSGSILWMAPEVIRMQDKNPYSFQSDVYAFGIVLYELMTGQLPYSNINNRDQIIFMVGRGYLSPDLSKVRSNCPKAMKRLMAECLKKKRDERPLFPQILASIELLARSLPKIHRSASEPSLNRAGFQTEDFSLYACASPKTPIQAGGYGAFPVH
Experiment [17] has the same target. To be noted: at 1 µM.
The test system of experiment [18] is Serine/threonine-protein kinase B-raf (Homo sapiens), P15056 [V600E]. To be noted: at 0.1 µM.
Sequence of Serine/threonine-protein kinase B-raf (Homo sapiens), P15056 [V600E] (P15056 whole entry V600E): as the sequence (P15056 whole entry) above, with V600E counted along it
The test system is the same in experiment [19]. To be noted: at 1 µM.
Experiment [20] has as its target RAF proto-oncogene serine/threonine-protein kinase (Homo sapiens) (UniProt P04049). The conditions noted are these: at 0.1 µM.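 Also: values are mean CRAF kinase inhibition from profiling of the GSK Published Kinase Inhibitor Set.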

Sequence of Vascular endothelial growth factor receptor 1 (Homo sapiens) (P17948 whole entry): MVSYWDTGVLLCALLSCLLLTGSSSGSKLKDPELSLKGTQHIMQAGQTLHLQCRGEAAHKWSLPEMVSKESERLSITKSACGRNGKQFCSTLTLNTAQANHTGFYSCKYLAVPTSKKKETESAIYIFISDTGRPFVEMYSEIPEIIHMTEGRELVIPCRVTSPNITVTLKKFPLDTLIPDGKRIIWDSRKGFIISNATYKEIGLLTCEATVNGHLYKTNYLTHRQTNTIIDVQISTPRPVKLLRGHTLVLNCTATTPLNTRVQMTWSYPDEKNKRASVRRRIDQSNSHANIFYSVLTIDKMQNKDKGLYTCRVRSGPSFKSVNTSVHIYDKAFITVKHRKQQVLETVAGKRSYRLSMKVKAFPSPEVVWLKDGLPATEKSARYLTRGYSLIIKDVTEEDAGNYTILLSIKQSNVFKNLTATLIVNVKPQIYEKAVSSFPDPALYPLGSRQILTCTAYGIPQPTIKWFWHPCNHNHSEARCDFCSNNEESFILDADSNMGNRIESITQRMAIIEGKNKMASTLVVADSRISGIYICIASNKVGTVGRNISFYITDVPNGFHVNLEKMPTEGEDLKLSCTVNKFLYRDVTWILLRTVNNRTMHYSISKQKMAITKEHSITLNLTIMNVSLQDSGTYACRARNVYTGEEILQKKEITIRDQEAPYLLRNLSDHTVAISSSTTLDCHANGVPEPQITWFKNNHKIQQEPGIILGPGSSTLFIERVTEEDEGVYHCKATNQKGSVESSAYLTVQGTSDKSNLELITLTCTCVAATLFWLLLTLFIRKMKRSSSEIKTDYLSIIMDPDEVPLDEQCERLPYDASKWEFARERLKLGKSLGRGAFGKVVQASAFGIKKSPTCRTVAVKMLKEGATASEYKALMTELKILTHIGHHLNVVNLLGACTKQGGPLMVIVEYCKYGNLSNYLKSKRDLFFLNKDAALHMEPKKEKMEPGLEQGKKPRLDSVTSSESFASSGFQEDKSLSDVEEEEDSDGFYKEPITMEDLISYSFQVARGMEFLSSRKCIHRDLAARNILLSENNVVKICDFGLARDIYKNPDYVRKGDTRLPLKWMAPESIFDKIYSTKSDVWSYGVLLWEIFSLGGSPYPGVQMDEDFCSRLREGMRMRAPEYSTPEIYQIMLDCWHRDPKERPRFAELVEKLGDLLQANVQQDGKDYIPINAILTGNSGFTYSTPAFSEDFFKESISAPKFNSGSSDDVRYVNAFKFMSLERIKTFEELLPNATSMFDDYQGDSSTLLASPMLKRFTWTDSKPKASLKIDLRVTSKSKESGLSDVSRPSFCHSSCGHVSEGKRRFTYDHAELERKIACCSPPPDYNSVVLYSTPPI
Sequence of RAF proto-oncogene serine/threonine-protein kinase (Homo sapiens) (P04049 whole entry): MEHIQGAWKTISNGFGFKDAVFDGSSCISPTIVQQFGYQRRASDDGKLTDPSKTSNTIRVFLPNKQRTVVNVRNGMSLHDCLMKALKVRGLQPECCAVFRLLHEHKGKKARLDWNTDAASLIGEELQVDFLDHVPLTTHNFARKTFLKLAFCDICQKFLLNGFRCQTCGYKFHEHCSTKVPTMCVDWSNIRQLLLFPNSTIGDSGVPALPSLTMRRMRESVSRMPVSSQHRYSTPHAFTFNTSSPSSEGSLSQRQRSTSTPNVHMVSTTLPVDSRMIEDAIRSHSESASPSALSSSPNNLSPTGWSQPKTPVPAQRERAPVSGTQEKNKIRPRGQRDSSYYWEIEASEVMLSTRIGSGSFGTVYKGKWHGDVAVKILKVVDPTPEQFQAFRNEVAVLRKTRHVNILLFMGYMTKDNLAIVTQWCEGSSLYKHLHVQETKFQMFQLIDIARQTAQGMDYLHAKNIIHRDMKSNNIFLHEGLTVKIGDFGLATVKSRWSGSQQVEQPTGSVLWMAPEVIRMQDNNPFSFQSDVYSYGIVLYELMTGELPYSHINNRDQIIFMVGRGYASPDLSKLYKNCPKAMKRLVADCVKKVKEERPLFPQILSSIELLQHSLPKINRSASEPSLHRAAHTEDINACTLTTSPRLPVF
Sequence of Tyrosine-protein kinase Fgr (Homo sapiens) (P09769 2-529 limits assumed): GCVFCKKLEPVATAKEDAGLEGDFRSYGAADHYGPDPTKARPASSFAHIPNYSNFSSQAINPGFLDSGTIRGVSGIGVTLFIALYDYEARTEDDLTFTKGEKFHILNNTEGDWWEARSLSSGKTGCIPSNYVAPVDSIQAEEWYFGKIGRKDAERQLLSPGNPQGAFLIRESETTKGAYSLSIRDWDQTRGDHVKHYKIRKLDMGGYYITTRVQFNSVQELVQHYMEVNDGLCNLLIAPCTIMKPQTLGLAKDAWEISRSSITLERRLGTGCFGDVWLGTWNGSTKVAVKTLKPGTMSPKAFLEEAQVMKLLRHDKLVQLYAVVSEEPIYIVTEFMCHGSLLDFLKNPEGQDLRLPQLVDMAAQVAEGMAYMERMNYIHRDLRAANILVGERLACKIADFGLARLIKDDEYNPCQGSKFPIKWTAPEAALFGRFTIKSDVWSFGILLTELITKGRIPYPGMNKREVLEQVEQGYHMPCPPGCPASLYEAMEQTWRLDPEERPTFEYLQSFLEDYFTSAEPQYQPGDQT
Sequence of Tyrosine-protein kinase Yes (Homo sapiens) (P07947 2-543 limits assumed): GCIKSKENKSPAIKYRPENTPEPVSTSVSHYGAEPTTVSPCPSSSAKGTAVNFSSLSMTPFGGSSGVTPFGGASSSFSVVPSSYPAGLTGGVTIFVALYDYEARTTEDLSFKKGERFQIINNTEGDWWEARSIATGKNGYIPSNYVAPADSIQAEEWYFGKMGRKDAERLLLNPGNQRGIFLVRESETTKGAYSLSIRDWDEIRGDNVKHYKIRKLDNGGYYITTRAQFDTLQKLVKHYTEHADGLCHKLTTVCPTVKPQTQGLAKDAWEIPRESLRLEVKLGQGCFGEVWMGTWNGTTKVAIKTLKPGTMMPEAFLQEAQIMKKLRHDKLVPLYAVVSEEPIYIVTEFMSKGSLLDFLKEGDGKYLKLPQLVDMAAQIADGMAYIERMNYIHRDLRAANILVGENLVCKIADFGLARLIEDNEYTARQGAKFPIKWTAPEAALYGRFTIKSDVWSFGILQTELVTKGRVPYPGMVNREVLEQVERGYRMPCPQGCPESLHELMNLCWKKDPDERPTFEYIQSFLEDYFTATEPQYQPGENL

For `COc1ccc(CNC(=O)c2ccc(-c3cc(-c4nnc(C)o4)ccc3C)cc2)cc1`, the inhibition (usually the relative decrease from the control value, in per cent) in experiment [1] is 3.73%; in experiment [2] it was 8.93%; in [3] it was 6.92%; in experiment [4], -0.52%; in experiment [5] it was -0.47%; in experiment [6], 0.57%. Besides, the inhibition in experiment [7] was -0.2%; in experiment [8], -2.79%; in [9], 1.88%; in experiment [10], 1.4%; in experiment [11] it was 4.48%; in experiment [12], -0.74%. Moreover, the inhibition in [13] is 7.13%; in experiment [14], 2.69%; in experiment [15], 2.94%; in [16], 0.94%; in experiment [17], -0.29%; in experiment [18] it was 1.06%. The inhibition in experiment [19] turned out to be 1.01%; in experiment [20] it was 1.48%.

In the case of `COC(=O)Nc1nc2ccc(S(=O)(=O)c3ccc(NC(=O)Nc4cc(C(F)(F)F)ccc4F)cc3)cc2[nH]1`, the inhibition in experiment [1] is 0.83%; in [2], 0.25%; in [3] it was 6.79%; in experiment [4] it was 0.68%; in experiment [5], -0.67%; in [6], -0.31%. The inhibition in [7] was 3.96%; in [8], -2.76%; in experiment [9], 0.09%; in experiment [10], 0.25%; in experiment [11] it was 2.45%; in experiment [12] it was 1.97%. The inhibition in experiment [13] was -2.4%; in [14], 2.44%; in [15] it was 3.21%; in [16], 3.07%; in [17], 3.12%; in experiment [18] it was 3.61%. In addition, the inhibition in experiment [19] is 4.39%; in experiment [20], -1.21%.

As to `CC(C)(CO)CNC(=O)c1ccc2c(c1)/C(=N/Nc1ccc(S(N)(=O)=O)cc1)C(=O)N2`, the inhibition in experiment [1] was -0.62%; in [2], 3.82%; in [3], 22.2%; in experiment [4] it was -1.72%; in experiment [5], 11.1%; in [6] it was 0.08%. The inhibition in [7] is 6.23%; in [8], 1.72%; in experiment [9] it was 4.08%; in [10], -0.65%; in experiment [11], 5.36%; in experiment [12] it was 1.79%. The inhibition in experiment [13] was 16.9%; in experiment [14], -3.15%; in [15], 0.33%; in experiment [16] it was 5.62%; in experiment [17], 43.5%; in experiment [18], 7.49%. Further, the inhibition in experiment [19] was 44.1%; in experiment [20] it was -0.32%.

For `CCN1CCC(CC(=O)Nc2n[nH]c3nnc(-c4cccc(F)c4F)cc23)CC1`, the inhibition was -2.43% in experiment [1]; 2.47% in experiment [2]; 1.19% in experiment [3]; 0.64% in [4]; -0.57% in experiment [5]; 3.74% in experiment [6]. The inhibition in experiment [7] is 1.44%; in experiment [9], 2.26%; in experiment [10], 1.36%; in experiment [11], 1.73%; in [12], 2.07%; in experiment [13], 5.8%. The inhibition in experiment [14] was -0.89%; in experiment [15] it was 0.5%; in [16] it was 3.25%; in experiment [17], 2.64%; in [18], 2.74%; in experiment [19], 1.57%. The inhibition in experiment [20] was found to be 10.2%.

Consider `O=C(O[C@H]1CN[C@H](C#Cc2cc3ncnc(Nc4ccc(Cc5ccccc5)cc4)c3s2)C1)N1CCOCC1`, for which the inhibition was 0.95% in experiment [1]; 5.25% in experiment [2]; 20.8% in [3]; -0.12% in experiment [4]; 2.35% in [5]; -1.61% in [6]. Besides, the inhibition in [7] was 0.34%; in experiment [8], 5.18%; in experiment [9] it was -3.27%; in experiment [10], 0.99%; in experiment [11], 0.43%; in experiment [12], 7.04%. Further, the inhibition in experiment [13] was 38.8%; in experiment [14] it was -0.2%; in experiment [15] it was 2.04%; in experiment [16] it was 3.95%; in [17], 4.23%; in experiment [18], 3.02%. Besides, the inhibition is 3.28% in experiment [19] and -1.64% in experiment [20].

Take `CCn1c(-c2nonc2N)nc2ccccc21`: the inhibition in experiment [1] was -0.03%; in [2] it was 2.86%; in experiment [3], 4.31%; in experiment [4], 2.69%; in [5] it was 0.59%; in [6] it was 0.25%. Also, the inhibition in experiment [7] was 0.31%; in [8], 3.23%; in experiment [9] it was -0.21%; in experiment [10] it was 1.05%; in experiment [11] it was 0.63%; in experiment [12] it was -0.03%. Also, the inhibition was -1.08% in experiment [13]; 1% in experiment [14]; -0.17% in [15]; 3.74% in experiment [16]; 4.94% in experiment [17]; 3.64% in experiment [18]. Besides, the inhibition was determined as 4.52% in experiment [19] and 2.9% in experiment [20].

`CNC(=O)c1cccc(C#Cc2cncnc2Nc2ccc(OCc3cccc(F)c3)c(Cl)c2)c1`: the inhibition in [1] was found to be 1.45%; in experiment [2], 4.48%; in experiment [3] it was 6.13%; in [4] it was 1.95%; in experiment [5], 1.32%; in experiment [6], 1.74%. Further, the inhibition in [7] was 3.22%; in [8], 1.13%; in [9] it was 0.07%; in experiment [10], 3.38%; in experiment [11] it was 1.74%; in experiment [12], 2.71%. The inhibition in experiment [13] was 4.41%; in experiment [14] it was 2.49%; in [15] it was -0.96%; in experiment [16], 0.05%; in experiment [17], 2.22%; in experiment [18], 0.09%. The inhibition stood at 1.59% in experiment [19] and 2.66% in experiment [20].
